The source made the active and inactive calls. How the source made its calls: active means hit-call score of the fitted dose curve at least 0.9, where 1 is the maximum; inactive means score below 0.9.
Experiments:
[1] = read-out: Interleukin-6 (IL6), IL6 (gene 3569); test: BSK_CASM3C_IL6: BioMAP Diversity Plus: CASM3C Assay for Interleukin-6 (IL6) Biomarker Activity for (AID 2283040); conditions: primary human coronary artery smooth muscle cells; actives raise or lower the signal
[2] = read-out: Tissue plasminogen activator (tPA), PLAT (gene 5327); test: BSK_BE3C_tPA: BioMAP Diversity Plus: BE3C Assay for Tissue plasminogen activator (tPA) Biomarker Activity (AID 2283041); conditions: primary human bronchial epithelial cells; actives raise or lower the signal
Procedure, shortened: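 ELISA read-out of tPA on human primary bronchial epithelial cells, 24 h post-dosing; bidirectional fit vs DMSO negative control/baseline.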

[3] = read-out: Interleukin-8 (IL8), CXCL8 (gene 3576); test: BSK_CASM3C_IL8: BioMAP Diversity Plus: CASM3C Assay for Interleukin-8 (IL8) Biomarker Activity (AID 2283042); conditions: primary human coronary artery smooth muscle cells; actives raise or lower the signal;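 further: IL-8 protein level quantified by ELISA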
[4] = read-out: Human Leukocyte Antigen - DR isotype (HLADR), HLA-DRA (gene 3122); test: BSK_CASM3C_HLADR: BioMAP Diversity Plus: CASM3C Assay for Human Leukocyte Antigen - DR isotype (HLADR) Biomarker Activity (AID 2283043); conditions: primary human coronary artery smooth muscle cells; actives raise or lower the signal;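 further: cell-surface HLA-DR protein level quantified by ELISA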
[5] = read-out: Macrophage colony-stimulating factor (MCSF), CSF1 (gene 1435); test: BSK_CASM3C_MCSF: BioMAP Diversity Plus: CASM3C Assay for Macrophage colony-stimulating factor (MCSF) Biomarker Activity (AID 2283044); conditions: primary human coronary artery smooth muscle cells; actives raise or lower the signal;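 further: M-CSF protein amount quantified by ELISA after 24 h exposure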
[6] = read-out: Low-density lipoprotein receptor (LDLR), LDLR (gene 3949); test: BSK_CASM3C_LDLR: BioMAP Diversity Plus: CASM3C Assay for Low-density lipoprotein receptor (LDLR) Biomarker Activity (AID 2283045); conditions: primary human coronary artery smooth muscle cells; actives raise or lower the signal;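 further: LDLR protein level on the cell surface quantified by ELISA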
[7] = read-out: Monocyte Chemoattractant Protein-1 (MCP1), CCL2 (gene 6347); test: BSK_CASM3C_MCP1: BioMAP Diversity Plus: CASM3C Assay for Monocyte Chemoattractant Protein-1 (MCP1) Biomarker Activity (AID 2283046); conditions: primary human coronary artery smooth muscle cells; actives raise or lower the signal;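 further: MCP-1 level quantified by ELISA 24 h after dosing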
[8] = BSK_CASM3C_Proliferation: Cell Proliferation Assessment in the BioMAP Diversity Plus: CASM3C Assay (AID 2283047); conditions: primary human coronary artery smooth muscle cells;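 further: sulforhodamine B total protein stain as relative cell number at 560 nm; sub-confluent cells exposed 48 h before staining; fitted both ways against DMSO so gain or loss of cell number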
[9] = read-out: Monokine induced gamma interferon (MIG), CXCL9 (gene 4283); test: BSK_CASM3C_MIG: BioMAP Diversity Plus: CASM3C Assay for Monokine induced gamma interferon (MIG) Biomarker Activity (AID 2283048); conditions: primary human coronary artery smooth muscle cells; actives raise or lower the signal;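 further: MIG protein level measured by ELISA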
[10] = read-out: serum amyloid A (SAA), SAA1 (gene 6288); test: BSK_CASM3C_SAA: BioMAP Diversity Plus: CASM3C Assay for serum amyloid A (SAA) Biomarker Activity (AID 2283049); conditions: primary human coronary artery smooth muscle cells; actives raise or lower the signal;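 further: SAA protein level quantified by ELISA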

Measured: AC50

CCOC(=O)c1ccccc1C(=O)OCC
inactive: [1] | [2] | [3] | [4] | [5] | [6] | [7] | [8] | [9] | [10]

[N-]=[N+]=[N-]
inactive: [1] | [2] | [3] | [4] | [5] | [6] | [7] | [8] | [9] | [10]

CCOP(=S)(NC(C)C)Oc1ccccc1C(=O)OC(C)C (configuration not stated)
inactive: [1] | [2] | [3] | [4] | [5] | [6] | [7] | [8] | [9] | [10]

CC(O)C(F)(F)C(F)(F)F (configuration not stated)
inactive: [1] | [2] | [3] | [4] | [5] | [6] | [7] | [8] | [9] | [10]

CCOc1ccc(C(C)(C)COCc2cccc(Oc3ccccc3)c2)cc1
active: [2] 0.668 µM
inactive: [1] | [3] | [4] | [5] | [6] | [7] | [8] | [9] | [10]

CCOP(=S)(OCC)SCn1nnc2ccccc2c1=O
active: [6] 32.3 µM | [8] 20 µM
inactive: [1] | [2] | [3] | [4] | [5] | [7] | [9] | [10]

CCCCC(CC)COC(=O)c1c(Br)c(Br)c(Br)c(Br)c1C(=O)OCC(CC)CCCC (configuration not stated)
active: [10] 14.7 µM
inactive: [1] | [2] | [3] | [4] | [5] | [6] | [7] | [8] | [9]

Nc1ccc(Cl)cc1
inactive: [1] | [2] | [3] | [4] | [5] | [6] | [7] | [8] | [9] | [10]

Nc1cc2c3c(c1)C(c1ccccc1)=N[C@@H](NC(=O)c1cccnc1)C(=O)N3CC2
inactive: [1] | [2] | [3] | [4] | [5] | [6] | [7] | [8] | [9] | [10]

COC(=O)C(F)(F)C(F)(F)OC(F)(C(F)(F)F)C(F)(F)OC(F)=C(F)F (configuration not stated)
inactive: [1] | [2] | [3] | [4] | [5] | [6] | [7] | [8] | [9] | [10]

CCCCCCCc1ccc(O)cc1
inactive: [1] | [7]
active: [2] 32.2 µM | [3] 23 µM | [4] 35.3 µM | [5] 35.5 µM | [6] 31.2 µM | [8] 37 µM | [9] 35.3 µM | [10] 34.4 µM

O=[N+]([O-])c1ccccc1
inactive: [1] | [2] | [3] | [4] | [5] | [6] | [7] | [8] | [9] | [10]

OCC(F)(F)OC(F)(F)C(F)(F)OC(F)(F)CO
inactive: [1] | [2] | [3] | [4] | [5] | [6] | [7] | [8] | [9] | [10]

O=P1(N(CCCl)CCCl)NCCCO1 (configuration not stated)
inactive: [1] | [2] | [3] | [4] | [5] | [6] | [7] | [8] | [9] | [10]

O=C(O)C(Cl)Cl
inactive: [1] | [2] | [3] | [4] | [5] | [6] | [7] | [8] | [9] | [10]

O=S(=O)(F)C(F)(F)C(F)(F)C(F)(F)C(F)(F)C(F)(F)C(F)(F)C(F)(F)C(F)(F)F
inactive: [1] | [2] | [3] | [4] | [5] | [6] | [7] | [8] | [9] | [10]

CC(C)(C)c1ccccc1OP(=O)(Oc1ccccc1)Oc1ccccc1
active: [6] 4.61 µM | [8] 20 µM
inactive: [1] | [2] | [3] | [4] | [5] | [7] | [9] | [10]

FC(F)(F)C(F)(C(F)(F)F)C(F)(F)C(F)(F)CC1CO1 (configuration not stated)
inactive: [1] | [2] | [3] | [4] | [5] | [6] | [7] | [8] | [9] | [10]

O=C(O)C(F)(F)C(F)(F)C(=O)O
inactive: [1] | [2] | [3] | [4] | [5] | [6] | [7] | [8] | [9] | [10]

ClC1=C(Cl)C2(Cl)C3C(Cl)C(Cl)CC3C1(Cl)C2(Cl)Cl (configuration not stated)
active: [4] 20 µM | [8] 31.1 µM | [10] 20 µM
inactive: [1] | [2] | [3] | [5] | [6] | [7] | [9]

OCC1CO1 (configuration not stated)
inactive: [1] | [2] | [3] | [4] | [5] | [6] | [7] | [8] | [9] | [10]

ClC(Cl)c1ccccc1
inactive: [1] | [2] | [3] | [4] | [5] | [6] | [7] | [8] | [9] | [10]

Cc1ccc(O)cc1C
active: [7] 0.658 µM
inactive: [1] | [2] | [3] | [4] | [5] | [6] | [8] | [9] | [10]

COP(=O)(O)OC
inactive: [1] | [2] | [3] | [4] | [5] | [6] | [7] | [8] | [9] | [10]

Nc1ccc([N+](=O)[O-])cc1Cl
inactive: [1] | [2] | [3] | [4] | [5] | [6] | [7] | [8] | [9] | [10]

CC(C)(C)c1ccc(O)cc1
inactive: [1] | [2] | [3] | [4] | [5] | [6] | [7] | [8] | [9] | [10]

Cc1ccc2c(c1N)C(=O)c1ccccc1C2=O
inactive: [1] | [2] | [3] | [4] | [6] | [7] | [8] | [9] | [10]

O=S1(=O)OCC2C(CO1)C1(Cl)C(Cl)=C(Cl)C2(Cl)C1(Cl)Cl (configuration not stated)
inactive: [1] | [2] | [3] | [6] | [7] | [9]
active: [4] 32.7 µM | [5] 7.85 µM | [8] 20 µM | [10] 23.2 µM

O=P(OCC(Br)CBr)(OCC(Br)CBr)OCC(Br)CBr (configuration not stated)
inactive: [1] | [2] | [3] | [4] | [5] | [7] | [9] | [10]
active: [8] 3.51 µM

CCCN(CCC)c1c([N+](=O)[O-])cc(C(C)C)cc1[N+](=O)[O-]
inactive: [1] | [2] | [3] | [5] | [7] | [9] | [10]
active: [6] 20 µM | [8] 31.7 µM

CN(C)C(=O)Cl
inactive: [1] | [2] | [3] | [4] | [5] | [6] | [7] | [8] | [9] | [10]

CSC(C)(C)C=NO
inactive: [1] | [2] | [3] | [4] | [5] | [6] | [7] | [8] | [9] | [10]

CCCCc1ccccc1
inactive: [1] | [2] | [3] | [4] | [5] | [6] | [7] | [8] | [9] | [10]

CCOP(=S)(OCC)SCSCC
inactive: [1] | [2] | [3] | [4] | [5] | [6] | [7] | [8] | [9] | [10]

C=CC(=O)OCC(CC)(COC(=O)C=C)COC(=O)C=C
active: [1] 2.11 µM | [2] 5.46 µM | [3] 6.3 µM | [4] 1.46 µM | [5] 1.98 µM | [7] 2.54 µM | [8] 2.84 µM | [9] 2.82 µM | [10] 0.624 µM
inactive: [6]

O=C(O)C(F)(F)OC(F)(F)C(F)(F)OC(F)(F)C(=O)O
inactive: [1] | [2] | [3] | [4] | [5] | [6] | [7] | [8] | [9] | [10]

c1cc2c3c(cccc3c1)CC2
inactive: [1] | [2] | [3] | [4] | [5] | [6] | [7] | [8] | [9] | [10]

Cc1ccc([N+](=O)[O-])cc1C
inactive: [1] | [2] | [3] | [4] | [5] | [6] | [7] | [8] | [9] | [10]

ClC(Cl)=C(c1ccc(Cl)cc1)c1ccccc1Cl
active: [4] 26.1 µM | [5] 16.7 µM | [6] 23.5 µM | [7] 20 µM | [8] 30 µM
inactive: [1] | [2] | [3] | [9] | [10]

O=C(O)C1C(C(=O)O)C2(Cl)C(Cl)=C(Cl)C1(Cl)C2(Cl)Cl (configuration not stated)
inactive: [1] | [2] | [3] | [4] | [5] | [6] | [7] | [8] | [9] | [10]

c1nc[nH]n1
inactive: [1] | [2] | [3] | [4] | [5] | [6] | [7] | [8] | [9] | [10]

c1ccc(OP(Oc2ccccc2)Oc2ccccc2)cc1
inactive: [1] | [2] | [3] | [4] | [5] | [6] | [7] | [8] | [9] | [10]
